An excerpt weighted towards active compounds, which were near 2.8% of everything screened.
NCF1 inh: inhibitors of human p47phox binding; P14598; p47phox/p22phox peptide binding, fluorescence polarization, 2 h; hit rate 0.53% among 220,000; AID 1274; inhibition, % at 24.7 µM;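 active = inhibition above about 30%, limit read from the data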;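 also: 0% = p47phox with labelled peptide and 100% = labelled peptide alone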
HSV augment: HSV replication enhancement; HSV replication augmentation in cells, fold increase; maximum fold increase; hit rate 0.005% among 220,000; in the data active = maximum fold increase above about 1.5; tested in PC3 cells
Wee1 stabilizer: human Wee1 degradation inhibition, primary screen; P30291; HeLa Luc-Wee1K328M stability, luciferase luminescence; 100% = proteasome inhibitor MG132 effect; reporter increase, % at 5 µM; hit rate 1.2% among 220,000;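 active = activation above the mean of all tested compounds plus 3 SD, set per screening run, cut at about 8.8% in these data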;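 also: cells exposed to compound for 20 h before luminescence read; 0% = DMSO alone and 100% = MG132 at 30 µM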
Furin inhibitor: inhibitors of human furin | P09958 | AID 463115 | purified furin, fluorogenic substrate cleavage | inhibition, % at 20 µM or 30 µM | hit rate 0.061% among 220,000; in the data active = inhibition above about 25%
Target sequence (P09958 108-714 limits assumed): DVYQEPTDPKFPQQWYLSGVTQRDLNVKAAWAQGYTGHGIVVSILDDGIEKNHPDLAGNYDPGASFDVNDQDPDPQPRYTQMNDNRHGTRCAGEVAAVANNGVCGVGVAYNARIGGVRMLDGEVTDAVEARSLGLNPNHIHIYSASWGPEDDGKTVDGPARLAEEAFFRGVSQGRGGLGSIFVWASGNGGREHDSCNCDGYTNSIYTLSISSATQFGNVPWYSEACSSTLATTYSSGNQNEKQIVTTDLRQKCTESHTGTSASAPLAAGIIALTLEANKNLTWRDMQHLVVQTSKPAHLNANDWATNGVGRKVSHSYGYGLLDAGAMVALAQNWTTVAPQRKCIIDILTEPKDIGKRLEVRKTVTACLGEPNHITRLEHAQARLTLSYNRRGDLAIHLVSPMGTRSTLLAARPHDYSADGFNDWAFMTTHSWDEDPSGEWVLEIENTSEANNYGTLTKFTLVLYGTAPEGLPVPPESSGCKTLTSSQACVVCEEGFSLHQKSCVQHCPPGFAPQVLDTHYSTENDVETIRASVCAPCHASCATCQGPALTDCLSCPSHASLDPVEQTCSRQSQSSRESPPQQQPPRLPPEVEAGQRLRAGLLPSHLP
EP2 antag: blocks the human prostaglandin E2 receptor EP2; P43116; AID 1422; hit rate 0.52% among 260,000; C6 glioma cells expressing human EP2, cAMP TR-FRET; cells stimulated with saturating PGE2; inhibition, % at 25 µM;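 active = percent inhibition above 40 after rounding to a whole number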;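 also: rat C6 glioma host cells with rolipram phosphodiesterase inhibitor present; the protocol text gives 20 µM as final concentration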
EP2 mod: modulates human prostaglandin E2 receptor EP2 signaling. P43116. EP2-expressing cells, cAMP HTRF FRET, PGE2 co-stimulation. induction, % at 25 µM. hit rate 0.83% among 260,000;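 active = compounds whose cAMP rise, as percent of the full-agonist control response, exceeds 60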;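 also: rat C6 glioma line stably carrying human EP2 under a CMV promoter; the protocol text gives 20 µM as final concentration; 100% = response of wells given 1 µM PGE2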
* hit, by the source's call; i = inactive; / = not tested or not shown; ! = a repeat was not active.

SMILES	NCF1 inh	HSV augment	Wee1 stabilizer	Furin inhibitor	EP2 antag	EP2 mod
CCCOC(=O)Cn1cnc2scc(-c3ccc(C)c(C)c3)c2c1=O	/	/	/	/	10	-2
O=C(c1ccco1)N1CCCN(Cc2nc(-c3cccs3)no2)CC1	-1	i	-2	-27	14	-40
CC1=C(C(=O)Nc2ccccn2)C(c2ccc(Cl)cc2)NC(=S)N1 (centres undefined)	-7	i	9.9*	-21	8	-5
COc1ccc2nc3cccc(OC)c3nc2c1	5	i	2	-18	4	-47
CCC(C)NC(=O)c1cc2cc3ccc(OC)cc3nc2s1 (centres undefined)	3	i	9.0*	-34	18	-10
COc1ccc(N2CCN(C(=S)NCCc3ccccc3)CC2)cc1	/	i	9.4*	-22	16	/
Cc1ccc(C(=O)NCC(=O)OCC(=O)N2CCCc3ccccc32)cc1	-5	i	-1	2	4	10
Cc1c(C(=O)Nc2ccccc2)cn2c(nc3ccccc32)c1C#N	-11	i	1	-4	11	-26
Cc1c(N2CCCC2)cc2c(c1NC(=O)c1ccccc1Cl)C(C)(C)CC2(C)C	-71	i	6	3	47*!	15
Cc1cc(C(=O)N/N=C/c2cc(N=Nc3ccccc3)ccc2O)n[nH]1	35*	i	5	-3	5	5
Cn1c(C2CCCCC2)nc2c1c(=O)[nH]c(=O)n2Cc1ccccc1	0	i	-1	-9	8	65*
COCCn1c(SCC(=O)N2CCCCC2C)nc2sc(C)c(C)c2c1=O (centres undefined)	/	/	/	/	7	-37
C/C(=N/NS(=O)(=O)c1ccc(Cl)cc1)c1cccc(NC(=O)c2ccc(Cl)cc2Cl)c1	31*	/	0	-16	/	-7
COc1cc(C(=O)NC2CC3CCCC(C2)N3Cc2cccs2)cc(OC)c1OC (centres undefined)	/	/	/	/	16	-76
CC1=C(C(=O)Nc2ccccc2C)Sc2ccccc2N1	/	/	/	/	10	-1
Nc1ccccc1Sc1ccccc1[N+](=O)[O-]	-2	i	-1	-17	11	61*
N#C/C(C(=O)NCCc1ccccc1)=C1/N=C(NC(=O)c2cccs2)c2ccccc21	-29	i	3	-5	13	63*
Cc1cc(C(F)F)n2ncc(C(=O)NCc3ccc(Cl)cc3Cl)c2n1	/	/	/	/	6	13
O=S(=O)(/C=C/c1ccccc1)NC1CCCCCC1	-4	i	0	-16	5	8
COc1ccc2[nH]c(=O)c(CN(C(=O)C3CCCO3)c3ccc(C)c(C)c3)cc2c1 (centres undefined)	0	i	9.4*	-13	5	-1
CC1CCCN(C(=O)CSc2nnc3c4c5c(sc4nc(C4CC4)n23)CCCC5)C1 (centres undefined)	/	/	/	/	8	-17
CCc1nnc(NC(=O)CCC(=O)N2CCCC2)s1	90*	i	-3	-21	19	10
S=C(NC1CCCCC1)NC1CC2C=CC1C2 (centres undefined)	-16	i	9.2*	-27	5	14
Cc1sc2ncn(CC#N)c(=O)c2c1C	/	/	/	/	7	15
COc1ccc(OC)c(Nc2nc(NCc3ccco3)nc(N)c2[N+](=O)[O-])c1	7	i	8.9*	-15	7	3
SMILES	NCF1 inh	HSV augment	Wee1 stabilizer	Furin inhibitor	EP2 antag	EP2 mod
O=C(c1ccc(-n2cccc2)cc1O)N1CCn2c(nnc2C2CC2)C1	/	/	/	/	/	-21
COc1ccc2c(Cc3c4ccccc4cc4ccccc34)cncc2c1O	/	/	/	/	40*	28
COc1ccc(CCNc2nc(N3CCCCC3)nc(N3CCCCC3)n2)cc1OC	-14	i	-2	-15	16	61*
N=C(N)SCc1cn2ccccc2n1	-8	i	8.8*	-6	5	-10
c1ccc(CCN(Cc2ccccc2)Cc2nc(C3CC3)no2)cc1	3	i	-5	-17	11	62*
COc1ccc(S(=O)(=O)Nc2cc(C(C)C)c(O)cc2C)cc1	11	i	-2	30*	7	29
Cc1ccc(NC(=O)CN(C)CC(=O)Nc2ccccc2-c2ccccc2)cc1	-13	i	4	-23	-1	22
COc1ccc(S(=O)(=O)N2CCCC2C(=O)Nc2ccc(C)cc2)cc1 (centres undefined)	-5	i	-1	-7	-2	-16
CCOC(=O)CCc1c(C)c2ccc(OCc3cc([N+](=O)[O-])ccc3OC)cc2oc1=O	-24	/	0	-5	/	25
NC(=S)NC1CC2CC1C1C=CCC21 (centres undefined)	4	i	9.5*	-15	12	-5
COC(=O)Cn1cc(CN2CCn3c(CO)nnc3C2)c2ccccc21	/	/	/	/	5	-19
O=C(CC1CCCCC1)N1CCC[C@@H]1Cn1nc(-c2cccs2)ccc1=O	/	/	/	/	/	-51

Screening results deposited in PubChem by several laboratories.
